Results taken from PubChem BioAssay AID1839 (Johns Hopkins Ion Channel Center, 2009).
Among all 2,400 compounds or so, about 220 (9.2%) were called active. Many of the other results were omitted from the sample, so actives are more common in it than they were. A number with no mark means an inactive call.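 How the source made its calls: active means signal change above the mean of dofetilide-free buffer controls plus 3 SD, so a positive margin; inactive means the rest.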

Assay: thallium signal changes without hERG – cell-based, CHO-K1 parental line, FluxOR thallium flux, counter-screen for hERG block protection project, confirmation (AID 1839);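 further: compounds applied alone with no dofetilide to cells lacking hERG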
Conditions: CHO-K1 parental cells, FluxOR thallium flux fluorescence; at 10 µM

| SMILES | signal change vs control minus 3*SD hit threshold (margin above threshold, higher = more increase) |
| --- | --- |
| O=C1NCC(=O)N2C(c3ccccc3)c3[nH]c4ccccc4c3C[C@@H]12 (some centres not stated) | -28.2% |
| CCCCn1c(=S)[nH]c2ccccc2c1=O | -18.2% |
| O=C(N/N=C/c1ccc(Sc2ccccn2)o1)c1cc2ccccc2cc1O | -17.7% |
| CC(Nc1ccc(F)cc1)=[N+](C)CCNS(=O)(=O)c1ccc(Cl)cc1 | -34.8% |
| CC1=C(C#N)C(Nc2cc(C)ccn2)(C(F)(F)F)C(=O)N1 (configuration not stated) | -31.1% |
| CC(NC(=O)c1ccc(F)cc1)c1ccc2c(c1)CCCC2 (configuration not stated) | -12.8% |
| O=C(CCC(=O)Nc1ccccc1)NNC(=O)c1ccco1 | -34.1% |
| CCOC(=O)c1c(NC(=O)/C=C/c2ccco2)sc(C)c1C | -32.2% |
| CCN(CCCn1c(=S)[nH]c2ncccc2c1=O)c1ccccc1 | -29.7% |
| Cc1cccc(N2CCN(C(=O)Cc3c(C(=O)O)[nH]c4ccc(Cl)cc34)CC2)c1C | -33.6% |
| NS(=O)(=O)c1ccc(NC(=S)NCc2cccs2)cc1 | -30.2% |
| O=C1NC(=S)SC1=C1CCCCCC1 | 26% (active) |
| Cc1ccc(NC(=S)NC(=O)c2sc3ccccc3c2Cl)c(C(=O)O)c1 | -25.3% |
| Clc1cccc(OCCCN2CCCC2)c1Cl | -24.8% |
| Cc1cccc(-n2cc(-c3ccccc3)[nH]c2=S)c1 | -28% |
| CC(=O)CSc1ncnc2sc3c(c12)CCC(C)C3 (configuration not stated) | 49% (active) |
| COc1ccc(C(=O)NNC(=O)C(=O)Nc2ccc(C)cc2)cc1 | -5.7% |
| CCCN1C(=O)/C(=C/c2ccc(C)s2)NC1=S | 33.6% (active) |
| O=C(NC(=S)NCc1ccccc1)c1ccc(Br)o1 | 39.2% (active) |
| CC(NC(=O)C1CCN(S(=O)(=O)c2cccc3cccnc23)CC1)c1ccccc1 (configuration not stated) | -31.3% |
| Cc1ccc(N/C=C/C(=O)c2cccs2)cc1 | -25.9% |
| O=c1[nH]c(C(Cl)(Cl)Cl)nc2ccc3ccccc3c12 | -12% |
| Cc1ccc(C(=O)NC(C)c2ccc(C)c(C)c2)s1 (configuration not stated) | -19% |
| Cc1ccc(-c2nc(N)s[n+]2-c2ccccc2)cc1 | -7.8% |
| CCn1c(O)c(N=NC(=O)CNC(=O)c2ccccc2F)c2ccccc21 | -28.7% |
| O=C(NC(=S)Nc1cccc(Cl)c1N1CCCCC1)c1ccco1 | -27.7% |
| COc1ccc(NC(=O)C(=O)NNC(=O)COc2ccc(Cl)cc2)c(OC)c1 | -0.4% |
